# Test results: article PMC7826789 (International Journal of Molecular Sciences, 2021)
smiles,measurement,setting,value
Cc1c(Cn2ccn3c(=O)nc(N4CCOCC4)cc23)cccc1C(F)(F)F [GSK2336394],Kinases covered,PIK3CB,PIK3CB
C[C@@H](Oc1cc(-n2cnc3ccc(OC4CCN(C)CC4)cc32)sc1C(N)=O)c1ccccc1Cl [GSK579289A],Kinases covered,NEK9,NEK9
CN1C(=O)c2ccccc2N(C)c2nc(Nc3cnn(C4CCNCC4)c3)ncc21 [XMD-17-51],Kinases covered,NUAK1,NUAK1
Cn1ccc2ncnc(Oc3ccc(NC(=O)Nc4ccccc4)cc3)c21 [TPKI-69],Kinases covered,PDGFRA,PDGFRA
same,Kinases covered,PDGFRB,PDGFRB
COc1cc2c(cc1OC)C(=C(Nc1ccccc1)c1cccc(CN)c1)C(=O)N2 [BIBF0846CL],Kinases covered,PDGFRB,PDGFRB
COc1cc2ncn(-c3cc(O[C@H](C)c4ccccc4Cl)c(C(N)=O)s3)c2cc1OC [GSK237701A],Kinases covered,NEK9,NEK9
same,Kinases covered,PDGFRA,PDGFRA
same,Kinases covered,PDGFRB,PDGFRB
O=C(Nc1ccccc1)Nc1cccc(Oc2ccc3nccn3n2)c1 [TPKI-39],Kinases covered,PDGFRA,PDGFRA
same,Kinases covered,PDGFRB,PDGFRB
Cc1c(Cn2c(C)c(C)n3c(=O)cc(N4CCOCC4)nc23)cccc1C(F)(F)F [GSK2328680],Kinases covered,PIK3CB,PIK3CB
C[C@@H]1CCNC(=O)c2cc3ccc(C(=O)Nc4nc5ccccc5n4CCCN(C)C)cc3n21 [BI00645435],Kinases covered,NUAK2,NUAK2
O=C(Nc1n[nH]c2cc(-c3cccc(F)c3)ccc12)C1CC1 [SB-735464],Kinases covered,NLK,NLK
Cc1ccc(NC(=O)Nc2ccccc2F)cc1-c1ccc(C(=O)Nc2ccncc2)cc1 [GSK1398477],Kinases covered,PDGFRB,PDGFRB
CC(C)C(=O)N[C@@H]1CCN(C(=O)Nc2nc3c(s2)-c2nc(-c4ccccc4Cl)ncc2CC3)C1 [BI00047804],Kinases covered,NEK5,NEK5
same,Kinases covered,PIK3CG,PIK3CG
Cc1nnc(-c2ccc3occ(-c4ccc(S(C)=O)cc4)c3c2)[nH]1 (stereo not drawn) [TPKI-85],Kinases covered,PIK3C3,PIK3C3
CNS(=O)(=O)c1ccc(N(C)C)c(Nc2ncnc3cc(OC)c(OC)cc23)c1 [GSK114],Kinases covered,PDGFRB,PDGFRB
Cc1nc(Nc2cnn(C3CCNCC3)c2)nc2c1N(C)C(=O)c1cc3ccccc3cc1N2C [HTH-01-015],Kinases covered,NUAK1,NUAK1
Nc1ncnc2occ(-c3ccc(NC(=O)Nc4cc(C(F)(F)F)ccc4F)cc3)c12 [GW770249X],Kinases covered,NTRK1,NTRK1
same,Kinases covered,PDGFRA,PDGFRA
COc1ncc(-c2cc(-c3ncc(CN4C[C@@H](C)O[C@@H](C)C4)o3)c3cn[nH]c3c2)cc1NS(C)(=O)=O [GSK2292767],Kinases covered,PIK3CD,PIK3CD
FC1=CC(C3=NC2=CC(OC)=C(OC)C=C2C(N[C@H]4[C@H]([C@](C)(O)C)CNC4)=N3)=C(O)C=C1.Cl.Cl [CCT241533],Kinases covered,PHK,PHK
NS(=O)(=O)c1cccc(-c2ccc3nccc(-c4cccc(S(N)(=O)=O)c4)c3c2)c1 [GW867253],Kinases covered,PI4KB,PI4KB
same,Kinases covered,PIK3CG,PIK3CG
O=C(O)/C=C/C(=O)O.OCCCNc1nccc(-c2c(-c3ccc(F)cc3)nn3cc(C(F)(F)F)ccc23)n1 [GW569293E],Kinases covered,NLK,NLK
COc1ccc(-c2cc3c(C)nc(N)nc3n([C@H]3CC[C@H](O)CC3)c2=O)cn1 [PFE-PKIS 40],Kinases covered,PI4KB,PI4KB
same,Kinases covered,PIK3C2B,PIK3C2B
same,Kinases covered,PIK3C2G,PIK3C2G
same,Kinases covered,PIK3CB,PIK3CB
same,Kinases covered,PIK3CD,PIK3CD
same,Kinases covered,PIK3CG,PIK3CG
CC(=O)c1cccc(NC(=O)NC2CCN(c3ccnc(Nc4ccc(F)cc4)n3)C2)c1 (stereo not drawn) [GSK1379710],Kinases covered,NTRK3,NTRK3
COc1ccccc1-c1cc(/C=C2\C(=O)Nc3ncc(Br)cc32)cc(Br)c1O [GW442130X],Kinases covered,NTRK1,NTRK1
same,Kinases covered,NTRK3,NTRK3
CCC(=O)Nc1cccc(Oc2nc(Nc3ccc(N4CCN(C)CC4)cc3OC)ncc2Cl)c1 [WZ4003],Kinases covered,NUAK1,NUAK1
same,Kinases covered,NUAK2,NUAK2
Fc1ccc(-c2nn3ccccc3c2-c2ccncc2)cc1 [GW434756X],Kinases covered,NLK,NLK
Cc1cnc(N)c(/C=C/c2cncc(C(=O)NCCc3ccc(Cl)cc3Cl)c2)c1 [GSK190937],Kinases covered,PDGFRA,PDGFRA
CNc1nc(-c2ccc3c(N)n[nH]c3c2)cc(N2C[C@@H](C(=O)Nc3ccccc3)CC[C@H]2C)n1 [GSK2298859],Kinases covered,PDPK1,PDPK1
CCOc1ccc2c(-c3ccnc(Nc4cc(OC)cc(C(F)(F)F)c4)n3)cnn2n1 [GW807982X],Kinases covered,NEK6,NEK6
CC[C@@H]1CO[C@H](C(=O)Nc2ccccc2)CN1c1cc(-c2ccc3c(N)n[nH]c3c2)nc(NC)n1 [GSK2376236],Kinases covered,PDPK1,PDPK1
COc1cc2nccc(Nc3ccc(OCc4ccc(NC(C)=O)cc4)cc3)c2cc1OC [GW440135],Kinases covered,PDGFRA,PDGFRA
Cc1cn(-c2cc(NC(=O)c3ccc4c(c3)CN(c3cncnc3)C[C@@H]4C)cc(C(F)(F)F)c2)cn1 [D2202-1],Kinases covered,NTRK1,NTRK1
same,Kinases covered,NTRK2,NTRK2
CN(C)C(=O)/C(C#N)=C/c1ccc(-c2nc3cnc4[nH]ccc4c3n2C2CCCCC2)o1 [FM-381],Kinases covered,PIK3C2G,PIK3C2G
COc1ccc(-c2cc3c(C)nc(N)nc3n([C@H]3CC[C@H](OCCO)CC3)c2=O)cn1 [PFE-PKIS 29],Kinases covered,PI4KB,PI4KB
same,Kinases covered,PIK3C2B,PIK3C2B
same,Kinases covered,PIK3C2G,PIK3C2G
same,Kinases covered,PIK3CB,PIK3CB
same,Kinases covered,PIK3CD,PIK3CD
CC(C)N1CCN(Cc2cnc(-c3cc(-c4cccc5[nH]ccc45)cc4[nH]ncc34)o2)CC1 [GSK2269557],Kinases covered,PIK3CD,PIK3CD
CC(C)N1CC(=O)N(C)c2cnc(Nc3cccc(S(=O)(=O)CCN4CCOCC4)c3)nc21 [BI00009348],Kinases covered,PIK3CG,PIK3CG
O=c1cc(N2CCOCC2)nc2n(Cc3ccccc3F)ccn12 [GSK2297428],Kinases covered,PIK3C3,PIK3C3
Cc1c(Cn2c(C)nn3c(=O)cc(N4CCO[C@H](C)C4)nc23)cccc1C(F)(F)F [GSK2373690],Kinases covered,PIK3CB,PIK3CB
same,Kinases covered,PIK3CG,PIK3CG
